Results on 54 sequences are retold here after paper PMC7819943, “Rice protein-binding microarrays: a tool to detect cis-acting elements near promoter regions in rice”.

Whole data set: some 39,000 sequences, median “fluorescence intensity (a.u.)” near 4,300, cut for the highest 2% near 39,000. Many of the other results were omitted from the sample, so the highest values are more common in it than they were.

In this experiment the target is T1, OsSMF1 (Oryza sativa, UniProt Q6ZLB0 1-436).
T1 sequence: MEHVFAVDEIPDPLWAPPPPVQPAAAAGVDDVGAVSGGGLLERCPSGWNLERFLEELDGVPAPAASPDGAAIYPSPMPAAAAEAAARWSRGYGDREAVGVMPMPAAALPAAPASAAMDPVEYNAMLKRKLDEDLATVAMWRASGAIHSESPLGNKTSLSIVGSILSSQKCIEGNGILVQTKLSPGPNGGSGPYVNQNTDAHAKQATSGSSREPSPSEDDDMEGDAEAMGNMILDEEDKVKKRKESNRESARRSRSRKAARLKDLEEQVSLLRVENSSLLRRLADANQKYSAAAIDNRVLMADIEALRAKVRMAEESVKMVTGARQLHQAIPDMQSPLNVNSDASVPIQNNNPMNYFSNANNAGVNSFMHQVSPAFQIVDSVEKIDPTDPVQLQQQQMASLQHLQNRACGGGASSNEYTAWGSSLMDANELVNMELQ
In words: protein-binding microarray (RPBM); PBS, 2% BSA, 51.3 ng/ul salmon testes DNA, 50 uM zinc acetate, 200 nM TF, 25 C, 1 h; high values mean tight binding. The following applies: protein: recombinant; tags: N-terminal polyhistidine and DsRed monomer fusion (pET32a); chain copies: 2; label: CyDye5-dUTP incorporated in the synthesized complementary strand; 3' TTTTT single-stranded linker to array surface; dsDNA, one strand shown. In short, it runs like this: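 Transcription factors, each fused N-terminally to a polyhistidine tag and DsRed, were expressed in E. coli BL21-CodonPlus and purified on Ni–NTA. A custom Agilent array was made double-stranded by primer extension with Cy5-dUTP and blocked with 2% BSA. It was incubated with 200 nM protein in PBS, 2% BSA, salmon testes DNA and 50 µM zinc acetate at 25 °C for 1 h, then washed. The binding signal is per-feature fluorescence intensity (arbitrary units) read on an Axon 4000B scanner.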
Take “CCGACAAAAGATGGTTTCTCCATCAGTGAAGACACAATGTCGGAGTCACCTAGTGCAG”: the binding signal was 19500 fluorescence intensity (a.u.).
As for “TTAGTTCACCCATCTTGCCAATGCTGTCATCGCCACAGCTCGGAGTCACCTAGTGCAG”, the figure is 3310 fluorescence intensity (a.u.); as for “TAAATTTCAAATTCGTGCCACATAGGTCCTTTTCCTCACACGGAGTCACCTAGTGCAG”, 4670 fluorescence intensity (a.u.); as for “ACCTCCCCGACGGCGTCCGCGTGCCGCGCTCCACGCGCACCGGAGTCACCTAGTGCAG”, 3460 fluorescence intensity (a.u.).
For the sequence “CATTTGTTTTATTTTAGCATTTGTCACTTACATGTGGGACCGGAGTCACCTAGTGCAG”, the binding signal is 3180 fluorescence intensity (a.u.).
As to “GGGCTTGCCCATTACGCGTTGCTATAGACGCCCTTTCATTCGGAGTCACCTAGTGCAG”, the binding signal was 41600 fluorescence intensity (a.u.).
Regarding “TGCACGCACAGCCATCCACAAGCCATGAGCCGGCGCGAGACGGAGTCACCTAGTGCAG”, the binding signal was 3640 fluorescence intensity (a.u.).
As for “AGTATATCCTAAAGCGACACTTTACAGTCTCAAGGACATCCGGAGTCACCTAGTGCAG”, the figure is 11200 fluorescence intensity (a.u.).
For “GGAGGGTGGGGTAGGAGAGGATGCGGCGGGCGCCATGGCTCGGAGTCACCTAGTGCAG”, the binding signal is 3450 fluorescence intensity (a.u.).
Regarding “CCAACCCATCTCCACCGTCCATCTCCATCCGACGCCTCCCCGGAGTCACCTAGTGCAG”, the binding signal was 24300 fluorescence intensity (a.u.).
Take “AGTTTGCTGCCCACTTCAGTAGGTTACAATACAATTATACCGGAGTCACCTAGTGCAG”: the binding signal is 65300 fluorescence intensity (a.u.).
Take “GCCACCGCCGCGGGCGCGGCCCCGGCCCCGGCCCCGGCCGCGGAGTCACCTAGTGCAG”: the binding signal was 3390 fluorescence intensity (a.u.).
As to “CTGTAGCAAATTAGAAGCAAAAGTGTTAGTTCAAATTGTGCGGAGTCACCTAGTGCAG”, the binding signal is 3320 fluorescence intensity (a.u.).
For the sequence “GGCCGCTGATCTACGTGGCGGCAGTTCGGTACAGGTGGTGCGGAGTCACCTAGTGCAG”, the binding signal was 10500 fluorescence intensity (a.u.).
To “AAATTTGTACCATCTTGTTGTCCATCATTCTTGACAAGAGCGGAGTCACCTAGTGCAG” belongs 3280 fluorescence intensity (a.u.); to “GTGTGGGGATAAACAGAGGTAGAGACATGTGTCAGATGACCGGAGTCACCTAGTGCAG”, 3150 fluorescence intensity (a.u.); to “GGAAAGAGAAGAGAGGAAAGAGAGATGACGTGGACACCTGCGGAGTCACCTAGTGCAG”, 21100 fluorescence intensity (a.u.).
To “ATGCCACATAAACCCTACGTCAATGCCACGTGGGACAAAGCGGAGTCACCTAGTGCAG” belongs 22600 fluorescence intensity (a.u.); to “ATAAATAGAATGCTGACTGGACTGCCACGCGTACGCCATGCGGAGTCACCTAGTGCAG”, 22000 fluorescence intensity (a.u.); to “GAAGGAATTGGATTGAATCAGAAAGGGGATCGATTCGATGCGGAGTCACCTAGTGCAG”, 45200 fluorescence intensity (a.u.).
Consider “ATTTTCGTGTGCAGTATATGTGTTCCCAACCCTGAGAGCCCGGAGTCACCTAGTGCAG”, for which the binding signal is 3620 fluorescence intensity (a.u.).
To “GGGCAGATCCGGCGCCCGACGCCGGCGGATCCGCCGTCGTCGGAGTCACCTAGTGCAG” belongs 32500 fluorescence intensity (a.u.); to “CCGTATACATAGCTAGCTGTCTGTGATGCATGCATGGTCACGGAGTCACCTAGTGCAG”, 44200 fluorescence intensity (a.u.).
Take “CAAACAAGGACCGTAGACACTCTAACCAACCCCAATAACACGGAGTCACCTAGTGCAG”: the binding signal was 31300 fluorescence intensity (a.u.).
Take “GAGAGATCGTACACGAGTCATTTCAACTCGGACAATTTGCCGGAGTCACCTAGTGCAG”: the binding signal was 3180 fluorescence intensity (a.u.).
Take “CCATCTGCGGCGTACTTGCCACTTTTCTTCGATCGGCACCCGGAGTCACCTAGTGCAG”: the binding signal was 3550 fluorescence intensity (a.u.).
For the sequence “ACAACAGCTCGATCCATCCACGCGCGCGTGACGGCTCGGCCGGAGTCACCTAGTGCAG”, the binding signal was 4690 fluorescence intensity (a.u.).
To “CCTCCTCAACGCCGCCACCTCATCCGTCCATACAGCGCCGCGGAGTCACCTAGTGCAG” belongs 7110 fluorescence intensity (a.u.).
Take “GCCGCCGCCGCCGCCGCCGCTGACGAGGAGCAGAAGGTGGCGGAGTCACCTAGTGCAG”: the binding signal is 4310 fluorescence intensity (a.u.).
In the case of “GATGTTCAGATGTACAACAGTAATTTGATTGCATCGGCTTCGGAGTCACCTAGTGCAG”, the binding signal was 3270 fluorescence intensity (a.u.).
Consider “CCCAGCCCGGCGTCCCCTTCTCGGCTTCCTCCTCCACCATCGGAGTCACCTAGTGCAG”, for which the binding signal was 4100 fluorescence intensity (a.u.).
To “CTATTGCAAATTGCAATGCTGTATATGCACTTCATTAGAACGGAGTCACCTAGTGCAG” belongs 54100 fluorescence intensity (a.u.).
Regarding “CGGACTGAGCTGCCTCGCCCGCCTCCGAGCAGTTGGGGAACGGAGTCACCTAGTGCAG”, the binding signal is 40900 fluorescence intensity (a.u.).
As for “AATAATGGGCTGAAAATATGTGACGCGAGGCGAGGGTCCCCGGAGTCACCTAGTGCAG”, the figure is 3260 fluorescence intensity (a.u.); as for “CCGGATGACATGATGACACCGCTACCCATTAAGTTTCGTCCGGAGTCACCTAGTGCAG”, 4050 fluorescence intensity (a.u.).
For the sequence “ACACTGCCACGTCAGCGCCACGTTAGCAAAACCGTCCTCCCGGAGTCACCTAGTGCAG”, the binding signal is 35500 fluorescence intensity (a.u.).
Consider “GCAATCTCATGATTCATGCAGCTTTGTAGCAATGTGTGCTCGGAGTCACCTAGTGCAG”, for which the binding signal is 3140 fluorescence intensity (a.u.).
To “AAATCAGGAGCCTCTGCCATTGGTTTGTGAAGCTACATCGCGGAGTCACCTAGTGCAG” belongs 65500 fluorescence intensity (a.u.); to “TAGGATGCCACGTCATCTCTCCCTTCCCCTCTCTCTCTCCCGGAGTCACCTAGTGCAG”, 27000 fluorescence intensity (a.u.); to “GGGCTCCCAGTATAGCTTAGGTTGATTTAATTATGGTTAACGGAGTCACCTAGTGCAG”, 49500 fluorescence intensity (a.u.).
On to “GAAATCTAATTTTATCCACGAGACTATAGTGAGCCTACTCCGGAGTCACCTAGTGCAG”, for which the binding signal is 39700 fluorescence intensity (a.u.).
To “AGAATTTTGCAGACCGAGGCTTGGCCACCGAGGCGCAAGCCGGAGTCACCTAGTGCAG” belongs 3790 fluorescence intensity (a.u.); to “CACACGCCAACCCGGCCCCACACGTCAGCCACTCCCACTGCGGAGTCACCTAGTGCAG”, 7300 fluorescence intensity (a.u.); to “CGACGGCCACAACCGGTTGTGGCGGCGTCTGCGTTGGCAGCGGAGTCACCTAGTGCAG”, 5430 fluorescence intensity (a.u.).
As for “TTTATTACACAACGCAACTGGCCAGACTTTAGCGGGTCATCGGAGTCACCTAGTGCAG”, the figure is 46000 fluorescence intensity (a.u.); as for “GAATAGAACATGTACAGTGACACATCTGCATTGGAAGCGTCGGAGTCACCTAGTGCAG”, 7380 fluorescence intensity (a.u.); as for “GCAATGCATTTCAAATTCAGGACCCCATAGAGAAATCAACCGGAGTCACCTAGTGCAG”, 29200 fluorescence intensity (a.u.).
As for “CGCACTCAGCTTGTTCCTCTAACTGTACACAGTGGTACTTCGGAGTCACCTAGTGCAG”, the figure is 26500 fluorescence intensity (a.u.); as for “AATATTTACATTACTAAATTAGTTTTATTAAATTAATAATCGGAGTCACCTAGTGCAG”, 19800 fluorescence intensity (a.u.).
Turning to “CAAACCACAGTGTTCCACGTCATCATCAATTGACAGCCGTCGGAGTCACCTAGTGCAG”, the binding signal is 37800 fluorescence intensity (a.u.).
As for “GGCTTCGGCCAGCTAGCCGCCACGTCTCCGCCGGTTTTAACGGAGTCACCTAGTGCAG”, the binding signal was 8270 fluorescence intensity (a.u.).
To “CAGCTACCTCAGCGCCAACCGGACTGGCGCTGAGGTGGGACGGAGTCACCTAGTGCAG” belongs 39200 fluorescence intensity (a.u.); to “AATTACAGATTCCGTCAGAAAACTGTGAGACAGATTTATTCGGAGTCACCTAGTGCAG”, 3290 fluorescence intensity (a.u.); to “ACCGAGTCCACGGAGCAGTGAGAGAGCCAGGCAGCCAGTGCGGAGTCACCTAGTGCAG”, 3960 fluorescence intensity (a.u.).
